Source: ChEMBL document CHEMBL3988442, “University of Dundee, Small-Polar-MMV Screening Library” (2021)
Screen size: about 48,000 compounds; about 13,000 (27%) showed an effect of 50% or more. This is one part of the list.

test system: Wolbachia pipientis; assay: Anti-Wolbachia Cell-Based Screen; assay type: functional; parameters: scale not given: in the data most compounds retested in dose-response had high values; conditions: 5 µM

SMILES | Percent Effect [%]
O=C(NCCNC(=O)C1CC1)c1sccc1Br | 0.3352
CC(C)NC(=O)N1CCC2(C1)CN(c1ccsc1)C(=O)CN2C.O=C(O)C(F)(F)F (configuration not stated) | -13.82
Cc1cnn(CC2CCCCN2c2nn3cc(C)nc3s2)c1 (configuration not stated) | 94.21
Cc1noc(C)c1CNCC1CCCN1c1cccnn1 (configuration not stated) | 5.268
O=C(CN1CCc2cncnc2C1)NCCOc1ccccc1 | -0.7298
CN(C)CCn1ccnc1C1CCN(C(=O)CCC(F)(F)F)CC1 | -12.98
CC(=O)CCC(=O)N1CCC2(CC1)N=C(CCC(C)C)NC2=O | -5.676
Cc1nc(C)c(C(=O)NCC(c2ccccc2Cl)N2CCOCC2)s1 (configuration not stated) | 6.115
Cn1cc(N2CC3(CCN(S(=O)(=O)C4CC4)C3)CC2=O)cn1 (configuration not stated) | -15.9
O=C(c1cccnc1SC/C=C/c1ccccc1)N1CCOCC(O)C1 (configuration not stated) | 8.468
CCn1c(CN2CCOC(Cn3cncn3)C2)nc2c(F)cccc21 (configuration not stated) | -6.661
CC(NC(=O)CN1CCN(Cc2ccc(Br)s2)CC1)c1ccccc1 (configuration not stated) | -2.941
CN(C)CCNc1cc(-c2ncccc2Cl)c2cc[nH]c2n1 | -5.947
O=C(O)C(F)(F)F.c1cc(CN2C[C@H](OCC3CCOCC3)[C@H]3COC[C@H]32)co1 | 84.18
CC(=O)N(C)c1nc(CN2CCOC(Cn3cc(C)cn3)C2)cs1 (configuration not stated) | -3.323
CC1(c2[nH]ncc2C(N)=O)CCN(c2ncccn2)CC1 | 105.4
Cc1cc(C(=O)N2CCc3nnc(N)cc3C2)c(C)n1C1CC1 | 6.232
CS(=O)(=O)N1CCO[C@@H]2CN(C(=O)C3CC(F)(F)C3)C[C@@H]2C1 | 99.59
c1cc(-c2ccc(CN3CCC4(CCNCC4)CC3)s2)[nH]n1 | 13.89
Cc1c(-c2n[nH]c3c2CN(CC2CCOC2)CC3)cccc1C(F)(F)F (configuration not stated) | -2.371
CC(C)(CNC(=O)C1CCCCN1S(C)(=O)=O)N1CCOCC1 (configuration not stated) | 1.375
N#Cc1ccnc(N2CCN(Cc3cccc(F)c3)CC2)c1 | 16.74
CCc1nc(C2CCCN2c2ncc(C(N)=O)cc2Cl)no1 (configuration not stated) | -14.14

SMILES | Percent Effect [%]
CC(NC(=O)COc1cccc[n+]1[O-])C1CC1 (configuration not stated) | -6.842
CN(C)C(C(=O)N1CCCC1)c1ccccc1F (configuration not stated) | 1.504
CC(C)CCn1cc(C(C(=O)O)N2CCC(c3ccncc3)CC2)cn1 (configuration not stated) | 105.9
Cc1cnc(CN(C)C2CCN(Cc3nc4c(F)cccc4[nH]3)C2)o1 (configuration not stated) | 88.38
CN1CCC2(CCN(Cc3nccs3)CC2)C1=O.O=C(O)C(F)(F)F | 4.782
CC[C@H]1N(Cc2ccco2)CCC[C@]12CCC(=O)N2C | 102.2
Cc1cnc(C(=O)N2CCCN(Cc3cnn(C(C)C)c3)CC2)cn1 | 1.046
CC(C)NC(=O)C1CCc2nnc(CNC(=O)c3ccc(Cl)cc3Cl)n21 (configuration not stated) | 98.13
O=C(Nc1cccc(F)c1)NC1CCN(Cc2ccncc2)CC1 | -11.06
CCCn1nc(-c2nc(COC)no2)ccc1=O | -14.93
CN(C)C(=O)N[C@H]1CN(C2CCOCC2)[C@@H]2CCCO[C@H]12.O=C(O)C(F)(F)F | 16.52
O=S1(=O)NC(c2ccnc(N3CCCCC3)n2)=Nc2ccccc21 | 89.99
COc1cc(C(=O)Nc2nc(C)no2)ccc1C | -1.332
CNC(=O)CN1CCC(NC(=O)Cn2cc(C)c3ccccc32)CC1 | -8.28
CC(C)(C)C(=O)N1CC[C@@H]2[C@H](CC1)N(S(C)(=O)=O)CCS2(=O)=O | 98.9
CNC(=O)[C@@H](c1ccccc1OC)N1CCC[C@H]1C(=O)N1CCC1.Cl | -2.79
c1csc(N2CCCN(Cc3noc(C4CC4)n3)CC2)n1 | 107.3
CCCc1nc(CN(CC)C(=O)c2ccc3c(c2)nnn3C)no1 | 9.755
COc1ccc(F)cc1NC(=O)NCC1(C)COC1 | 5.652
CCn1cc(CN2CCc3nc(N4CCOCC4)nc(O)c3CC2)cn1 | -4.464
COCCNC(=O)C[C@@H]1COC[C@H]2CN(CC3CCOCC3)C[C@@H]12.O=C(O)C(F)(F)F | 95.67
CNS(=O)(=O)c1cccc(CNc2nccc(C(F)(F)F)n2)c1 | -7.88
CSc1ncccc1C(=O)NCc1ccc(N(C)C)cc1 | 175.4

SMILES | Percent Effect [%]
CS(=O)(=O)NC[C@]12COC[C@H]1CN(CC1CCC1)C2.O=C(O)C(F)(F)F | 92.98
c1ccc(CCCN2CCCC2Cn2cncn2)cc1 (configuration not stated) | 145.7
CC(Cn1ccnc1)NC(=O)NCCc1ccc2c(c1)OCCO2 (configuration not stated) | 0.8239
O=C(NC1CCN(c2ccc(-c3ccccc3F)nn2)C1)c1ccc[nH]1 (configuration not stated) | 5.245
COCCCNc1nccc(-c2c[nH][nH]c2=O)n1 | 1.466
Cc1cc(C2CCCN(CCCS(N)(=O)=O)C2)n[nH]1 (configuration not stated) | 116
O=C(NCCNc1cnccn1)c1scnc1Cl | 1.056
CCC1(CC)C(=O)NC(=O)N=C1Nc1ccc(C)cc1 | 121.1
CC(C)N1CCN(C(=O)Nc2cnn(CC(N)=O)c2)CC1 | 2.959
Cn1cnnc1C1CCCN(C(=O)NCCNc2ccccn2)C1 (configuration not stated) | 14.43
CS(=O)(=O)N1CC[C@]2(C[C@@H](OCC3CCC3)CO2)C1 | 0.0763
CNC(=O)C1CC2(CCN(C(=O)c3csnn3)CC2)c2ccccc21 (configuration not stated) | -5.077
CC(C)C(=O)N1CCC2(CCN2CC2CC2)C1.O=C(O)C(F)(F)F (configuration not stated) | -2.181
CCc1cnc(C)nc1NCCNc1nc(C)cc(=O)[nH]1 | -6.452
COC[C@@H]1CCC[C@@]12CN(C(=O)N1CCCC1)CCO2 | 87.5
COc1cccc(OCc2cc(C(=O)NC[C@@H]3CCCN3)n[nH]2)c1 | -13.46
Cc1ccn(-c2ccccc2NCc2ccccn2)n1 | 5.866
CC1c2ncc(Cn3cncn3)n2CCN1C(=O)N(C)C (configuration not stated) | 113.2
CC(C)CC(=O)NCc1cccc(OCCN(C)C2CCOCC2)c1 | -19.6
Nc1cc(CCC2CN(Cc3cccc(C(=O)O)c3)CCO2)ccn1 (configuration not stated) | 106.3
Cc1ncc(CNC(=O)c2nn(C)c3c2CS(=O)(=O)CC3)s1 | 8.614
CC(C)CNC(=O)[C@H]1CCS(=O)(=O)[C@@H]2CN(CC(C)C)C[C@H]12.O=C(O)C(F)(F)F | 102.6
O=C(NC1CC1)c1cc(NC(=O)N2CCCC(O)C2)ccc1Cl (configuration not stated) | -7.994

SMILES | Percent Effect [%]
CCOC(=O)[C@H]1[C@@H](O)C(=O)N(C)C12CCN(C(=O)CC(C)(C)C)CC2 | 89.62
CCC(Nc1nnnn1-c1ccccc1)C(=O)NCc1ccsc1 (configuration not stated) | 4.065
c1cc(CNCC2CNc3ccnn3C2)cc(OC2CCCC2)n1 (configuration not stated) | 105.3
O=C(O)C(F)(F)F.c1cnc(NCc2nnn3c2CN(CC2CC2)CCC3)nc1 | 97.82
COCCCNC(=O)N1CCCC(c2nncn2C)C1 (configuration not stated) | -7.003
Cc1cccc(C(C)(C)CNc2cn[nH]c(=O)c2Cl)c1 | 26.78
CCn1c(C)nnc1CN(C)C1CCN(CCCOC)C1 (configuration not stated) | 0.6511
Cc1cccc(C)c1NC(=O)c1cccc(N(C)S(C)(=O)=O)c1C | 108.1
CCSCCC(=O)NCCn1nc2ccccn2c1=O | -5.498
O=C(C[C@H]1[C@H]2CN(Cc3ccc(F)cc3)C[C@@H]12)N1CCCC1.O=C(O)C(F)(F)F | -45.89
O=C(Cn1ncc(N2CCNCC2)cc1=O)NCCc1ccc(F)cc1 | -10.43
O=C(c1ccsc1)N1CC[C@H]2C[C@@H](c3nnc(C4CC4)o3)O[C@@H]2C1 | 4.587
O=C(CCCc1cn[nH]c1)N1C[C@@H](CN2CCOCC2)[C@@H](CO)C1 | 24.78
Cn1ccc2c(-c3ccc(NC4CC4)nn3)ccnc21 | -7.533
Cc1ccccc1CSc1nc(N)cc(N2C[C@H](O)[C@@H](N(C)C)C2)n1 | -0.3306
Cc1ccc(CC(=O)NC2CCN(c3cccc(Cl)c3)C2)cn1 (configuration not stated) | -6.758
Cc1cc(SC(C)(C)C)ccc1NC(=O)CNC(N)=O | -8.144
Cc1nc(O)cc(CCNC(=O)C2CC(=O)N(CC(C)C)C2)n1 (configuration not stated) | -0.9354
CSc1sc(NC(=O)C2CCCN(C(N)=O)C2)nc1C (configuration not stated) | -0.4613
Cc1noc(C)c1S(=O)(=O)N(CC(N)=O)CC(C)C | 2.709
Cc1cc(C(=O)N2CCCN(Cc3cnn(C(C)C)c3)CC2)no1 | 2.122
CC(Sc1nnc(C2CC2)n1CC(N)=O)c1ccc(F)c(Cl)c1 (configuration not stated) | -2.548
Cc1ccc(NC(=O)C2=CN=S=N2)cc1 | -3.511

SMILES | Percent Effect [%]
CC(C)C(O)CNC(=O)CCCc1ccccn1 (configuration not stated) | -2.211
Cc1nc(=O)c2ccccc2n1C1=CCN(CC(=O)N2CCCC2)CC1 | 121.3
CC(C)c1cc(N2CCC(N(C)C)C2)n2nccc2n1 (configuration not stated) | 10.32
CC(C)[C@H](Nc1cc(-c2ccncc2)nc2ccnn12)C(N)=O | -7.86
CN(C)C(=O)CO[C@@H]1CC[C@H]2[C@H]1OCCN2C(=O)C1CCOCC1 | 4.998
CN(C)C(=O)C1SCCc2ccccc21 (configuration not stated) | -15.52
CCN(C(=O)CN1CCN(CC(C)O)CC1)C1=CCCCC1 (configuration not stated) | -11.46
CN(Cc1cccnc1)C1CC2(CCN(C(=O)c3cscn3)CC2)C1 | -13.69
CN1CCN(C(=O)[C@H]2C[C@@H]3CN(c4ncc(F)cn4)C[C@@H]3N2C)CC1.O=C(O)C(F)(F)F.O=C(O)C(F)(F)F.O=C(O)C(F)(F)F | 6.01
CC(C)Oc1cccc(CNC(Cc2ccsc2)c2nccs2)c1.Cl (configuration not stated) | 94.44
O=C(NCc1csc(Cc2ccccc2)n1)C1NCCc2[nH]cnc21 (configuration not stated) | -10.41
CCC(Nc1nc(C(C)C)nc2c1cnn2C)c1ccncc1 (configuration not stated) | -4.681
CCS(=O)(=O)N1CC[C@@H]2[C@H](COCC3CC3)CN(C)C(=O)[C@@H]2CC1 | 34.67
CCSc1ncc(-c2cc(C3CCC3)nc(N)c2C#N)cn1 | 87.05
COCc1cccc(C(=O)N2CCCCC2c2nccs2)c1 (configuration not stated) | 13.03
N#Cc1ccccc1N1CCCN(C(=O)NCc2cc[nH]n2)CC1 | 136.7
COCCN1CCCCC12CC(=O)N(c1cccc(C#N)c1)C2.O=C(O)C(F)(F)F (configuration not stated) | 96.19
Cc1cc(C(=O)N[C@H](C)c2onc(-c3cccnc3)c2C(=O)O)c(C)o1.Cl | -10.14
c1ccc(-c2nnc3ccc(N4CCC5(CCOC5)C4)nn23)cc1 (configuration not stated) | -13.9
CC[C@H](C)[C@H](N)C(=O)Nc1nc(-c2cnc(N(C)C)nc2)cs1 | 89.2
